Screens (PubChem BioAssay)
Compounds with a hit are over-represented: about 7.5% of the library has one in this group of screens.
Rab9 promoter act: qHTS Assay for Rab9 Promoter Activators; Huh7 Rab9 promoter-luciferase reporter, luminescence, 24 h; Potency, µM (doses to about 9.22 µM), for inactives: top-dose activation, negative = inhibition, usual class: activators; hit rate 2.8% among 320,000; note: % of control where 0% means no effect; nearly all actives have a fitted effect of over 60% in size
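Huh7 cells stably carrying Rab9 promoter–luciferase reporter, plated 1500 cells/well, compound added after 2 h and incubated 24 h at 37 °C; luciferase luminescence then read after 10 min with detection reagent.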
KinaseGlo FLuc: Counterscreen for Luciferase (Kinase-Glo TM) Inhibition | Luciferin 4-monooxygenase (Photuris pensylvanica), Q27757 | Kinase-Glo luciferase, ATP luminescence, 8 min | Potency, µM (series often up to 38.3 µM), without a hit: at the highest dose activity change, negative = inhibition, usual class: inhibitors | hit rate 0.28% among 200,000; note: % is set by controls: 0 for no effect and ±100 for the full control effect; nearly all actives have a fitted effect of over 60% in size
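Compound is pinned into ATP-containing buffer (10 uM ATP, imidazole pH 7.2, 7 mM MgCl2). Kinase-Glo luciferase reagent is then added. Light output is recorded following an 8-min room-temperature incubation.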
ELG1 genotoxic: qHTS screen for small molecules that induce genotoxicity in human embryonic kidney (HEK293T) cells expressing luciferase-tagged ELG1. hit rate 1.3% among 330,000. AID 504466, 2011. HEK293T ELG1-luciferase reporter, luminescence, 16 h. Potency, µM (doses to about 46 µM), inactives show at the top dose activity change, positive = activation, hits mostly activators; note: % of control where 0% means no effect; nearly all actives have a fitted effect of over 60% in size
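Luminescence read-out: rising ELG1-luciferase signal, reflecting elevated ELG1 protein under genetic stress, flags genotoxic compounds. Cells were treated for 16 hr at 37 °C before ONE-Glo detection.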
NPC1 prom act: qHTS Assay for NPC1 Promoter Activators | AID 485313, 2010 | Huh7 NPC1 promoter luciferase reporter, 24 h | Potency, µM (series often up to 9.22 µM), for inactives: top-dose activation, actives largely listed as activators | hit rate 2.4% among 320,000; note: % of control where 0% means no effect; nearly all actives have a fitted effect of over 60% in size
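Stable NPC1-promoter luciferase Huh7 line; cpd (DMSO) 24 h, 37 °C, 5% CO2; Amplite luciferase reagent 10 min RT; luminescence readout. qHTS format.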
SMN2 splice enh: qHTS Assay for Enhancers of SMN2 Splice Variant Expression; HEK293 SMN2-luciferase splicing reporter, luminescence, 30-36 h; Potency, µM (series often up to 46.1 µM), for inactives: top-dose activity change, positive = activation, actives largely listed as activators; hit rate 2.8% among 210,000; note: % of control where 0% means no effect; nearly all actives have a fitted effect of over 55% in size
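qHTS luciferase splicing reporter: luminescence rises when SMN2 exon 7 is included in transfected HEK293 cells. Compound exposure lasted 30-36 h at 37C, with 4.5 mM final sodium butyrate as control, followed by a ONE-Glo read.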
FLuc modulator: qHTS profiling assay for firefly luciferase inhibitor/activator using purifed enzyme and Km concentrations of substrates (counterscreen for miR-21 project); Luciferin 4-monooxygenase (Photinus pyralis), P08659; purified FLuc, Km substrates, luminescence inhibition; Potency, µM (titrated, usually from 57.5 µM), for the others: at the highest dose activity change, negative = inhibition, hits mostly inhibitors; hit rate 6.9% among 360,000; AID 588342, 2011;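 note: plate controls were vehicle for no effect and reference inhibitor for full effect; nearly all actives have a fitted effect of over 55% in size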
Target sequence (P08659 whole entry, looked up): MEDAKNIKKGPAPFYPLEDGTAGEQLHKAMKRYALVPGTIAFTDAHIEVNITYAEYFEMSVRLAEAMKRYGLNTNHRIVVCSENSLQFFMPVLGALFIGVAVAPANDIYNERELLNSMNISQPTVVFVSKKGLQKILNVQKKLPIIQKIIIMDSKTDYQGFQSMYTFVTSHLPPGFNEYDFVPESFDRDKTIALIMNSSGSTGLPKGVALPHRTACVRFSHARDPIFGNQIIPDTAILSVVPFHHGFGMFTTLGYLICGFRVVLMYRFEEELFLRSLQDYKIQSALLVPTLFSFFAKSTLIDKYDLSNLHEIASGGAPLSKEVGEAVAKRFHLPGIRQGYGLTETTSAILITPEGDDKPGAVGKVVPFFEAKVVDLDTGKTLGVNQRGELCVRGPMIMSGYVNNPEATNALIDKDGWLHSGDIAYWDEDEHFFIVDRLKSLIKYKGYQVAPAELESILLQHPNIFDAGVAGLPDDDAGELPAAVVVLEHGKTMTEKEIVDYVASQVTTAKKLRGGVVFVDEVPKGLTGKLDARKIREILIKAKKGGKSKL
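Purified P. pyralis luciferase (10nM final) with 10uM D-luciferin and 10uM ATP (Km levels) in 50mM Tris acetate pH 7.5, 10mM Mg acetate, 0.01% Tween-20, 0.05% BSA; qHTS 6-point titration, ~60 µM downward; luminescence read.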
Active calls of the source: *; ? = inconclusive; · = no result given; [ ] = dose if it differs, or a comment. Calls come from the whole dose curve; as a rule, active = well fitted curve in the direction sought with a large enough effect; inconclusive = small, poorly fitted or top-dose-only effect, or another doubt; inactive = no such curve, though single readings can be large; an effect the other way counts as inactive or inconclusive. Potency is the fitted concentration of half-maximal effect.

SMILES	Rab9 promoter act	KinaseGlo FLuc	ELG1 genotoxic	NPC1 prom act	SMN2 splice enh	FLuc modulator
O/N=C/c1ccc(OCc2ccccc2F)c(Cl)c1	1.6µM*	-4%	5.2µM*	?	7.9µM*	2.7µM*
NS(=O)(=O)c1ccc(CCNC(=O)c2cc(-c3ccc(Br)cc3)nc3ccccc23)cc1	-1%	-2%	-9%	-8%	11%	?
Cc1ccc(NC(=O)C2CCCN(c3ncccn3)C2)cc1F (stereo unspecified)	?	-8%	9.2µM*	3.5µM*	18µM*	11µM*
COc1ccc(/C=N/NC(=O)c2cnccn2)cc1O	-3%	-13%	?	3%	13%	12µM*
O=C(Nc1ccc(F)cc1)c1ccc2c(c1)NC(=O)c1ccccc1S2	·	·	·	·	-70%	-3%
O=S(=O)(c1ccc(NC(=S)N/N=C/c2ccc(O)c(O)c2)cc1)N1CCOCC1	-5%	·	3%	-2%	·	17µM*
Cc1ccc(CSc2nc3cccnc3n2Cc2ccc(C(=O)NCCc3cccs3)cc2)cc1	·	·	·	·	·	0.43µM*
CCC1=[N+](C)CCn2c(C)ccc21	-3%	-3%	-2%	-4%	-12%	1%
C/C(=N\NC(=O)c1csc(C)c1C)c1ccc(C)s1	?	-6%	?	?	?	?
CCOC(=O)c1cc(-c2ccccc2)n(CCC(=O)Nc2ccc(C(F)(F)F)cc2)c1C	·	·	·	·	·	2%
CCOc1ccc(-c2noc(-c3cccnc3)n2)cc1OC	25%	-5%	12%	?	-5%	13µM*
S=C(NCCN1CCOCC1)Nc1ccc(-c2nc3ccccc3[nH]2)cc1	?	-1%	-4%	25%	0%	?
CC(C)NS(=O)(=O)c1ccc(OCC(=O)N(C)Cc2ccccc2)cc1	0%	-1%	3%	-1%	-10%	1%
O=C(O)c1ccc2nc(-c3cc4cc(Cl)ccc4oc3=O)[nH]c2c1	·	·	·	·	·	21µM*
CCOC(=O)CSc1nc2cc3c(cc2cc1C#N)OCCO3	?	1%	6.5µM*	2µM*	5.6µM*	?
COc1ccc(/C=N/Nc2nc3ccccc3c(=O)n2-c2ccccc2)cc1OC	?	-25%	10%	18%	-9%[1.84 µM]	1.9µM*
Cc1ccc(CNC(=O)COC(=O)c2ccc(Br)o2)cc1	1%	·	3%	-1%	·	·
O=C(O)c1ccc(/C=N/NC(=O)c2ccc(F)cc2)cc1	1%	·	-2%	-6%	·	19µM*
Cc1ccc(NC(=O)N(C)c2ccccc2)cc1	26%	·	8%	24%	·	?
Cc1ccccc1/C=N\NC(=O)c1ccc(Cn2cccn2)o1	-3%	-9%	-3%	0%	-2%	17µM*
Cc1c(Cl)cccc1NC(=O)Nc1ccc2snnc2c1	·	·	·	·	5%	?
CC1CCN(C(=S)Nc2ccc(SC(F)F)cc2)CC1	27%	-1%	9%	?	22µM*	1.1µM*
Cc1ccc(NC(=O)c2onc(C)c2Cl)cc1	?	-5%	16µM*	15%	14µM*	13µM*
C(=N\Nc1nc2ccccc2[nH]1)/c1cccs1	4µM*	·	?	3.2µM*	·	3.8µM*
O=C(NCCCN1CCOCC1)c1cc2c(s1)CCCC2	16%	-1%	8%	11%	25%	3%[2.3 µM]
CCOc1ccc(CNCc2c(C(=O)O)n(Cc3ccc(OC)cc3)c3ccccc23)cc1	·	·	·	·	·	-13%
